The list is not random: actives were taken first. Their share in the collection is about 1.3%.
SARS PLP yeast = inhibitors of SARS-CoV papain-like protease in yeast | S. cerevisiae expressing SARS-CoV PLpro, growth rescue | Potency, µM (doses to about 32.9 µM), without a hit: at the top dose activity, positive = growth rescue, actives largely listed as activators | 0.19% of 330,000 active | AID 485353; calls by dose curve; also: 0% is about no effect; nearly all actives have a fitted effect of over 55% in size
AmpC no deterg = blocks E. coli AmpC beta-lactamase in detergent-free assay; P00811; Potency, µM (highest dose often 57.1 µM), inactives show at the top dose activity change, negative = inhibition, usual class: inhibitors; AmpC nitrocefin hydrolysis, absorbance 480 nm, 0.0001% Triton; 0.52% of 330,000 active;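 also: plate controls were no compound for no effect and no enzyme for full effect; nearly all actives have a fitted effect of over 20% in size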
Target sequence (P00811 whole entry, looked up): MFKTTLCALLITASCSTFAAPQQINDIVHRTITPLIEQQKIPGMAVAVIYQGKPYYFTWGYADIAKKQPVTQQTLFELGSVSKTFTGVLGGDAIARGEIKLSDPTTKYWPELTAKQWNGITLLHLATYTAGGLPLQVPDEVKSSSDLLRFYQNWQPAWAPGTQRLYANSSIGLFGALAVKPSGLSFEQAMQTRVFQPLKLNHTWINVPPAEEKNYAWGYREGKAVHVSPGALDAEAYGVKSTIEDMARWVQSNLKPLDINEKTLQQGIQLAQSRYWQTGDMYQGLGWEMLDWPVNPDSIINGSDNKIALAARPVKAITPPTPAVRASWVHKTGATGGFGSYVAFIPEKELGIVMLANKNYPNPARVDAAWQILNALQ
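AmpC (5.3 nM in the dispensed reagent) in 20 mM phosphate pH 7.0 with 0.01% (detergent screen) or 0.0001% Triton X-100 was preincubated with compounds for 15 min at room temperature. Nitrocefin was then added from an 800 uM solution, and hydrolysis was followed at 480 nm.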
VACV mCherry inh = inhibitors of vaccinia virus infection (mCherry reporter signal). 0.63% of 310,000 active. Potency, µM (doses to about 36.5 µM), for the others: at the highest dose activity change, negative = inhibition, actives largely listed as inhibitors. AID 720579. Vaccinia virus mCherry reporter infection, fluorescence; calls by dose curve; tested in A549 cells; also: % is scaled to controls: 0 for no effect and ±100 for the full control effect; nearly all actives have a fitted effect of over 35% in size
VACV Venus inh = vaccinia inhibition (Venus reporter). Vaccinia virus Venus reporter expression, fluorescence. Potency, µM (doses to about 36.5 µM), inactives show at the highest dose activity change, negative = inhibition, most hits filed as inhibitors. 0.46% of 330,000 active. AID 720580; calls by dose curve; tested in A549 cells; also: % is scaled to controls: 0 for no effect and ±100 for the full control effect; nearly all actives have a fitted effect of over 30% in size
AmpC inh detg = blocks E. coli AmpC beta-lactamase in detergent assay; P00811; AmpC hydrolysis of nitrocefin, absorbance 480 nm, 0.01% Triton; Potency, µM (top dose mostly 114 µM), for inactives: top-dose activity change, negative = inhibition, hits mostly inhibitors; 0.041% of 370,000 active; AID 485294;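 also: 0% = no-compound wells and -100% = no-enzyme wells; nearly all actives have a fitted effect of over 25% in size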
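AmpC (5.3 nM in the dispensed reagent) in 20 mM phosphate pH 7.0 with 0.01% (detergent screen) or 0.0001% Triton X-100 was preincubated with compounds for 15 min at room temperature. Nitrocefin was then added from an 800 uM solution, and hydrolysis was followed at 480 nm.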
The depositor's hits bear a star; i = inactive; ? = inconclusive; · = not tested or not shown. Unless noted, calls follow the shape of the dose curve; as a rule, active = well fitted curve in the direction sought with a large enough effect; inconclusive = small, poorly fitted or top-dose-only effect, or another doubt; inactive = no such curve, though single readings can be large; an effect the other way counts as inactive or inconclusive. Potency is read from the fitted curve at half-maximal effect.

SMILES	SARS PLP yeast	AmpC no deterg	VACV mCherry inh	VACV Venus inh	AmpC inh detg
CCN(CC)c1ccc(NC(=O)CCS(=O)(=O)c2cc3c(cc2Cl)NC(=O)CO3)c(C)c1	·	·	-7.5%	0.1%	21.2%
Cc1nonc1C(=O)N/N=C/c1ccncc1	-0.9%	-14.5%	i	-6.6%	2.1%
CCOc1ccc(-c2c(C(=O)N/N=C/c3cccc(Br)c3)nnn2-c2nonc2N)cc1	-3.3%	15.8µM*	·	·	0.7%
CCSc1nnc(NC(=O)C(C)(C)C)s1	-4.4%	-14.0%	-9.2%	-6.1%	4.1%
N#Cc1ccc(S(=O)(=O)N2CCN(c3nc(-c4cccs4)nc4ccccc34)CC2)cc1	·	·	-20.8%	-15.2%	·
CCn1c(SCC(=O)N=Nc2c(O)[nH]c3ccccc23)nc2ccccc21	9.8%	5.01µM*	-3.2%	-17.2%	-8.1%
NNC(=O)c1[nH]c2ccccc2c1-c1ccccc1	0.2%	6.31µM*	-12.5%	?	-9.7%
Cc1cc(-c2ccnc(-n3ncc(C(=O)NCC4COCCO4)c3C)n2)c(C)s1 (configuration not stated)	·	·	-18.1%	-4.4%	·
COc1ccccc1CCc1nnc(CCC(=O)NC(C)Cc2ccsc2)o1 (configuration not stated)	0.4%	88.5%	1.12µM*	1.78µM*	-6.9%
COc1cccc(NC(=O)c2ccc3c(=O)n4nc(Nc5ccccc5OC)sc4nc3c2)c1	·	·	?	?	25.0%
COc1ccc(-c2nc(C#N)c(NCc3ccc(F)cc3)o2)cc1OC	4.4%	0.5%	·	12.6µM*	?
COc1ccc(C(=O)N/N=C/c2cc(Br)ccc2O)cc1OC	4.4%	-3.1%	17.8µM*	-18.8%	-5.5%
COc1ccc(Cl)cc1NC(=S)NCCc1ccc(S(N)(=O)=O)cc1	1.0%	-17.2%	-22.0%	-11.0%	9.1%
COc1ccc(-c2oc3ccc(N4CCOCC4)cc3c2C#CCO)cc1	·	·	5.62µM*	?	·
CCN(CC)c1ccc(/C=N/NC(=O)c2nnn(-c3nonc3N)c2C(C)C)c(O)c1	?	-17.3%	2.51µM*	?	0.2%
COc1ccc(CN2CCCC(n3cc(C(=O)N4CCCCC4)nn3)C2)c(OC)c1 (configuration not stated)	·	·	-10.3%	8.6%	·
O=C(c1ccc(Br)o1)N1CCN(c2ccc3nnc(-c4ccc(F)cc4)n3n2)CC1	3.9%	0.562µM*	-7.9%	-0.5%	?
COc1cc(C)c(CN2C[C@H](Sc3nc4ccccc4[nH]3)C[C@H]2C(=O)N(C)C)cc1C	·	·	i	-19.9%	·
CCCc1c(C(=O)N/N=C(\C)c2ccccn2)nnn1-c1nonc1N	·	·	0.891µM*	?	·
COc1ccc(-c2csc(-c3ccc(O)cc3)n2)cc1	5.2%	-33.0%	3.55µM*	?	6.0%
Cc1cc2nn(-c3ccc(F)cc3)nc2cc1NC(=O)c1cc(Cl)ccc1Cl	·	·	-13.8%	-3.8%	-5.4%
CC1C(c2ccccc2)OCCN1C (configuration not stated)	·	·	i	-0.6%	·
CC(C)NC(=O)c1cn(C2CCC(NC(=O)C(C)(C)C)CC2)nn1 (configuration not stated)	·	·	-4.1%	-4.8%	·
CC1(C(=O)NCc2ccco2)Cc2c(-c3ccc(C(N)=O)cc3)ccnc2O1 (configuration not stated)	·	·	-5.2%	?	·
O=C(Nc1ccccc1)Nc1sccc1-c1nc2ccccc2s1	2.5%	14.1µM*	i	18.8%	7.6%
SMILES	SARS PLP yeast	AmpC no deterg	VACV mCherry inh	VACV Venus inh	AmpC inh detg
CCCCNC(=O)c1ccc2c(c1)N(CC)C(=O)c1ccccc1S2(=O)=O	-0.4%	44.7µM*	36.2%	1.4%	?
O=c1c2c3c(sc2nnn1CCCCOc1ccc(Cl)cc1)CCCC3	·	·	-0.4%	-4.9%	21.2%
COc1cc(C(=O)Oc2ccccc2/C=N/NC(=O)c2ccc(C)c(Cl)c2)cc(OC)c1OC	-9.3%	-42.6%	5.01µM*	?	-10.8%
O=C(Cn1nc(Cl)nc1Cl)c1ccc(F)cc1	-0.8%	-5.5%	·	·	-9.1%
Cc1ccc(NC(=S)Nc2ccc3cn[nH]c3c2)c(C)c1	1.4%	-28.6%	-18.1%	-1.0%	4.5%
Cc1nonc1C(=O)N/N=C/c1ccc(O)cc1O	0.4%	-8.3%	8.91µM*	?	-1.1%
Cc1cn2c(-c3ccc(Cl)cc3)nnc2s1	-12.3%	20µM*	-8.4%	-12.5%	-12.1%
COC(=O)c1cccc(C(=O)N2CCc3c(C(=O)OC)c(OCc4ccccn4)cc(=O)n3CC2)c1	·	·	-6.1%	4.9%	·
O=[N+]([O-])c1cc(C(F)(F)F)ccc1N1CCCC(O)C1 (configuration not stated)	0.3%	0.7%	-17.8%	-3.8%	-12.0%
O=C(c1ccccc1-n1cccn1)N1CCOc2ccc(CN3CCOCC3)cc2C1	·	·	-0.6%	14.1%	·
Cc1ccc(S(=O)(=O)NCCSc2nnnn2-c2ccc(C(N)=O)cc2)cc1	-0.9%	10µM*	-13.8%	-9.6%	?
Cc1cnc(-n2ncc(C(=O)NCCc3ccncc3)c2-c2cccs2)nc1-c1ccc(F)cc1	·	·	-3.4%	-19.2%	·
CCC1CN(CC(=O)NC(C)CO)Cc2cc(OC)ccc2O1 (configuration not stated)	·	·	-16.5%	-4.6%	·
CCCc1nc(SC2CCCC2)c2c(=O)n(C)c(=O)n(C)c2n1	1.5%	35.5µM*	-16.0%	-25.5%	?
CCCOC(=O)c1c(NC(=O)C2c3ccccc3Oc3ccccc32)sc2c1CCC(C)C2 (configuration not stated)	·	·	-2.0%	-1.6%	24.4%
O=C(N/N=C\C=C\c1ccc(Br)cc1)c1ccc2c(c1)OCO2	1.0%	-33.5%	i	-2.7%	44.7µM*
O=[N+]([O-])c1cccc2c(N3CCCC3)ccnc12	-0.7%	-20.3%	?	7.08µM*	0.7%
O=c1[nH]c(=O)n(C2C[C@H](O)[C@@H](CO)O2)cc1C(F)(F)F (some centres not stated)	·	-8.4%	0.501µM*	?	?
COC(=O)c1cccc(Cn2c(Cl)c(/C=N/Nc3ccccc3C)sc2=O)c1	-16.2%	31.6µM*	-23.5%	-1.4%	2.2%
O=C(Nc1ccc(S(=O)(=O)N2CCCC2)cc1)c1cccc(OC(F)F)c1	?	31.6µM*	-22.0%	-21.0%	-17.7%
COc1ccc(C)cc1NC(=O)Nc1ccc2c(c1)CCC2	6.8%	?	·	·	-11.3%
Cc1cccc(N2CCN(C(=O)c3noc4c3CCCCC4)CC2)c1C	·	·	i	-8.4%	19.9%

Screening results from PubChem.
